Holding throughout (set-up): scale not given: direction of the effect not stated beside the values
Assay [1] has as its target Protein translocase subunit SecA (Escherichia coli (strain K12)) (UniProt P10408). Description: Assay to Identify E. coli SecA ATPase Inhibitors. In kind it is functional. The conditions noted are these: 30 µM.
Assay [2] deals with T1, Ubiquitin-activating enzyme e1, putative (Leishmania donovani (strain BPK282A1)) (UniProt E9BSI1).
T1 sequence (whole entry): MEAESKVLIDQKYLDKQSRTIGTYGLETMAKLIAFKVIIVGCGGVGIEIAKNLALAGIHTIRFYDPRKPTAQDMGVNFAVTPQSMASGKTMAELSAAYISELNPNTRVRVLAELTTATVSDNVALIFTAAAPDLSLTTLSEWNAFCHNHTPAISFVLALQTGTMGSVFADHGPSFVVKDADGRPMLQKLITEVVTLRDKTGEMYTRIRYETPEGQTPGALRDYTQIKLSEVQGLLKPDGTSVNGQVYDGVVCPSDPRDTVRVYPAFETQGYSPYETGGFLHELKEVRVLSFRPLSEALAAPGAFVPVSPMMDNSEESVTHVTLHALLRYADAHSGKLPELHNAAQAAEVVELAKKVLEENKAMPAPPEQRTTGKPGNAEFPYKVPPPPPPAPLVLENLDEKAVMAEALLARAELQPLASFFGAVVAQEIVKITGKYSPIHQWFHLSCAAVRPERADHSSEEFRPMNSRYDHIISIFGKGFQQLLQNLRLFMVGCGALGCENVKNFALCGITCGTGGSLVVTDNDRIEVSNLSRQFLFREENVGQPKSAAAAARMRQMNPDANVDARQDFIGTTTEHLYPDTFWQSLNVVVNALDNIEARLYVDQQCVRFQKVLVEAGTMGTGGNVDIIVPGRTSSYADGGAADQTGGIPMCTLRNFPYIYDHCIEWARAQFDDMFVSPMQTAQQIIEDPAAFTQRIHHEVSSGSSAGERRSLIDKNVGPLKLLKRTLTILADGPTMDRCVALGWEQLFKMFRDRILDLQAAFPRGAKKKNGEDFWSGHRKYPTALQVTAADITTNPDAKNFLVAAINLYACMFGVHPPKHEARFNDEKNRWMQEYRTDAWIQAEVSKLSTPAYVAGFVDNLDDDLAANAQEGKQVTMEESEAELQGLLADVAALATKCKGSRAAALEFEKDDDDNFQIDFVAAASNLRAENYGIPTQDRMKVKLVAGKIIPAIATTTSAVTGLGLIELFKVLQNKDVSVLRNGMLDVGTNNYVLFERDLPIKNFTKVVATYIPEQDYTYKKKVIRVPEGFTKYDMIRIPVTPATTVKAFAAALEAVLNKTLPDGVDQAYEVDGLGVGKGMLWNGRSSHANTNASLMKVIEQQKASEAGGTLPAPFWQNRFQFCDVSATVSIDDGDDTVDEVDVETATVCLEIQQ
Description: Leishmania donovani Ubiquitin Activating Enzyme (LdE1). In kind it is functional. Particulars: 30 µM.

The target of assay [3] is AMP-activated protein kinase, AMPK (Homo sapiens) (UniProt P54646+O43741+P54619+Q9UGJ0+Q9Y478+Q13131+Q9UGI9). The assay can be described thus: AMP-dependent Kinase enzyme assay. An in vitro enzyme assay that detects ADP turnover that is directly proportional to AMPK activity. This uses naive AMPK that is activated during the assay with MK-8722. The class given is functional. Particulars: 30 µM.

Assay [4] has as its target Sialic acid-binding Ig-like lectin 9 (Homo sapiens) (UniProt Q9Y336). Description: Hs-Siglec9 ALPHAscreen SOP 20170721. The conditions noted are these: 10 µM.
The next assay has as its system Trypanosoma cruzi. The assay can be described thus: Trypanosoma cruzi phosphomannomutase and mannose-1-phosphate guanylyltransferase assay. In kind it is functional. The conditions noted are these: 10 µM.
For assay [5], the target named is T2, Arginase-2, mitochondrial (Homo sapiens) (UniProt P78540).
T2 sequence (whole entry): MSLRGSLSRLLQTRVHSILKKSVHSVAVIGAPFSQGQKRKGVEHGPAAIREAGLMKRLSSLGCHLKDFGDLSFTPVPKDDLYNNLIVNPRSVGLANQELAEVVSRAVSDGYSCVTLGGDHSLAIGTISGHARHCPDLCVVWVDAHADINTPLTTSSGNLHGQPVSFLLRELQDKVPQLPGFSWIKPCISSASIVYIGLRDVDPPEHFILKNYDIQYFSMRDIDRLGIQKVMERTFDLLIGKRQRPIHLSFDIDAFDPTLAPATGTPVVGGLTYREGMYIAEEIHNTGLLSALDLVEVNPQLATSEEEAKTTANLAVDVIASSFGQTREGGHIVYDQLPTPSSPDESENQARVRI
Description: in vitro enzyme assay to detect the production of urea directly proportional to the activity of Arginase II. Further: in the data most compounds retested in dose-response had high values. The class given is functional. Particulars: 33.3 µM.

In assay [6] the target is T3, Proteasome subunit beta (Trypanosoma cruzi) (UniProt O96673).
T3 sequence (whole entry): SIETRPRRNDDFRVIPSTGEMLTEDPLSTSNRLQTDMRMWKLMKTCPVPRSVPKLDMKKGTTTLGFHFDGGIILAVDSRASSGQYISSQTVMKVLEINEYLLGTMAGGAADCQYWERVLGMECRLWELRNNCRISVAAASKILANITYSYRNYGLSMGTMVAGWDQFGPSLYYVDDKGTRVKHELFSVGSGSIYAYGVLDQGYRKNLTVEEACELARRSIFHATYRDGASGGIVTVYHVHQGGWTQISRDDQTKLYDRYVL
Description: Trypanosoma cruzi proteasome chymotrypsin-like activity (TcProtChymo) assay. Further: in the data most compounds retested in dose-response had high values. In kind it is functional. The conditions noted are these: 9.37 µM.

For a further assay, the species on record is Homo sapiens. Description: To identify inhibition of the IFN signalling (Jak-Stat) pathway via expression of an eGFP reporter gene under the control of an IFN-stimulated response element (ISRE) containing MxA promoter. In kind it is functional. Particulars: 30 µM. A general note: In a reporter assay the amount or activity of a reporter protein is the signal.

The target in assay [7] is T4, Tyrosyl-tRNA synthetase, putative (Trypanosoma cruzi (strain CL Brener)) (UniProt Q4DSP6).
T4 sequence (whole entry): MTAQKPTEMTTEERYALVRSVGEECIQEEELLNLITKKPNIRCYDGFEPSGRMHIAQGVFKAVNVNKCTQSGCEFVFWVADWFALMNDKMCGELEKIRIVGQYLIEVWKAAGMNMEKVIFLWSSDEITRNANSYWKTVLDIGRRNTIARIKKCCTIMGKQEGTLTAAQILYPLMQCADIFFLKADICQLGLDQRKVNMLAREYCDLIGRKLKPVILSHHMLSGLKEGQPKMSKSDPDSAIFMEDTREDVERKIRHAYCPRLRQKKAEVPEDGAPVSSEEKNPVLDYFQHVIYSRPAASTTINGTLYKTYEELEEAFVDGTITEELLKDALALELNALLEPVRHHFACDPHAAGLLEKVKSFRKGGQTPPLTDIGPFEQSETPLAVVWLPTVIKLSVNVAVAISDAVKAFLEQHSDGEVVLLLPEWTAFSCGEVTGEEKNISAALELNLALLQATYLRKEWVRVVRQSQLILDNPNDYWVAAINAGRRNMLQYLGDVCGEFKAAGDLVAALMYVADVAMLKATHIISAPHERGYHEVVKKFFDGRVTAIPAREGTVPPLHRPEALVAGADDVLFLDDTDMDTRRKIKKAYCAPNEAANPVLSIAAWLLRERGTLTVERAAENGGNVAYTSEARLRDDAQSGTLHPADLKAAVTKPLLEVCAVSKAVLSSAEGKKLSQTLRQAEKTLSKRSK
The assay can be described thus: Trypanosoma cruzi tyrosyl tRNA synthetase (TcYRS) _High Tyrosine SOP. Further: in the data most compounds retested in dose-response had high values. Particulars: 30 µM. In kind it is functional.

The target in assay [8] is T4, Tyrosyl-tRNA synthetase, putative (Trypanosoma cruzi (strain CL Brener)). The assay can be described thus: Trypanosoma cruzi tyrosyl tRNA synthetase (TcYRS) SOP. The class given is functional. Particulars: 30 µM.
The target in assay [9] is Chromo domain-containing protein 1 (Saccharomyces cerevisiae (strain ATCC 204508 / S288c) (Baker's yeast)) (UniProt P32657). Description: ScCHD-1 Enzyme Inhibition Assay. Further: in the data most compounds retested in dose-response had high values. The class given is functional. The conditions noted are these: 30 µM.
Sequence of Chromo domain-containing protein 1 (Saccharomyces cerevisiae (strain ATCC 204508 / S288c) (Baker's yeast)) (P32657 whole entry, the tested form may be a part): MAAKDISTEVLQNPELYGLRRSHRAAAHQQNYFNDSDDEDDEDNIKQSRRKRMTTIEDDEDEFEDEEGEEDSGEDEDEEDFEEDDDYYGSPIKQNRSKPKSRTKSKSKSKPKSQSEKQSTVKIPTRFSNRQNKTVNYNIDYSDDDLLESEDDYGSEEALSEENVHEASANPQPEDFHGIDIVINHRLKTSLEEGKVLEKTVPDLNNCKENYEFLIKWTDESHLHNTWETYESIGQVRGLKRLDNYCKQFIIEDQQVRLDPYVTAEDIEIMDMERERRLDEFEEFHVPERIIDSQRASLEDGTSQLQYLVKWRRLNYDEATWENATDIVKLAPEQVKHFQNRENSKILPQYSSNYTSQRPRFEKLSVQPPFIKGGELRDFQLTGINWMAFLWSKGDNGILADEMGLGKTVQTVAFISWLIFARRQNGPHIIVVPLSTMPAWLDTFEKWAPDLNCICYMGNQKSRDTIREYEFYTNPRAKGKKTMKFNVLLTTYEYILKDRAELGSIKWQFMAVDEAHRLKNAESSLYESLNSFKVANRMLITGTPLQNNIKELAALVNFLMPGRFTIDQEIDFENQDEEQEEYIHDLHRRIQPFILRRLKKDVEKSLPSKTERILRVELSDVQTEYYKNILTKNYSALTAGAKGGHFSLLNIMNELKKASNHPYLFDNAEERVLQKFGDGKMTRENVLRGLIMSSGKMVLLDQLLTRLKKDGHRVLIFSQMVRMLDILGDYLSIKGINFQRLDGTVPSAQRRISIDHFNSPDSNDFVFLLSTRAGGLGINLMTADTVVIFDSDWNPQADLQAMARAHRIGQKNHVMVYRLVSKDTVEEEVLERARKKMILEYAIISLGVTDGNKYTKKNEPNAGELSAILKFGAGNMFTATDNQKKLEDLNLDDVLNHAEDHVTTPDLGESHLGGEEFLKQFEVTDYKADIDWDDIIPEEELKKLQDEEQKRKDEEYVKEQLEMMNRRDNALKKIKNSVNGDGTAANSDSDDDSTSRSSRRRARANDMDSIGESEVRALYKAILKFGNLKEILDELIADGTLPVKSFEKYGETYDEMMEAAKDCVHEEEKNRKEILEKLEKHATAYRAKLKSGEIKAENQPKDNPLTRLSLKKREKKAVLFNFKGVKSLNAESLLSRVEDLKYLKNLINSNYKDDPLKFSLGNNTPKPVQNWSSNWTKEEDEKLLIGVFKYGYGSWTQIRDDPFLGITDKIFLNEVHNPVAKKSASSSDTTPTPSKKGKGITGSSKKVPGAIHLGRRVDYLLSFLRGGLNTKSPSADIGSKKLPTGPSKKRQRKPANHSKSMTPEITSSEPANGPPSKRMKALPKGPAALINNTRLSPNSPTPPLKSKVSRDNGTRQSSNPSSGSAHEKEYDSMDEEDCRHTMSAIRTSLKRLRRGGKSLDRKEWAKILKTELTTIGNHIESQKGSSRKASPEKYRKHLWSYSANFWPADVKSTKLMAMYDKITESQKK

SMILES strings stand for the structures. For some of these results: Entries with a potency or affinity are not part of this list.

Sequence of Protein translocase subunit SecA (Escherichia coli (strain K12)) (P10408 whole entry): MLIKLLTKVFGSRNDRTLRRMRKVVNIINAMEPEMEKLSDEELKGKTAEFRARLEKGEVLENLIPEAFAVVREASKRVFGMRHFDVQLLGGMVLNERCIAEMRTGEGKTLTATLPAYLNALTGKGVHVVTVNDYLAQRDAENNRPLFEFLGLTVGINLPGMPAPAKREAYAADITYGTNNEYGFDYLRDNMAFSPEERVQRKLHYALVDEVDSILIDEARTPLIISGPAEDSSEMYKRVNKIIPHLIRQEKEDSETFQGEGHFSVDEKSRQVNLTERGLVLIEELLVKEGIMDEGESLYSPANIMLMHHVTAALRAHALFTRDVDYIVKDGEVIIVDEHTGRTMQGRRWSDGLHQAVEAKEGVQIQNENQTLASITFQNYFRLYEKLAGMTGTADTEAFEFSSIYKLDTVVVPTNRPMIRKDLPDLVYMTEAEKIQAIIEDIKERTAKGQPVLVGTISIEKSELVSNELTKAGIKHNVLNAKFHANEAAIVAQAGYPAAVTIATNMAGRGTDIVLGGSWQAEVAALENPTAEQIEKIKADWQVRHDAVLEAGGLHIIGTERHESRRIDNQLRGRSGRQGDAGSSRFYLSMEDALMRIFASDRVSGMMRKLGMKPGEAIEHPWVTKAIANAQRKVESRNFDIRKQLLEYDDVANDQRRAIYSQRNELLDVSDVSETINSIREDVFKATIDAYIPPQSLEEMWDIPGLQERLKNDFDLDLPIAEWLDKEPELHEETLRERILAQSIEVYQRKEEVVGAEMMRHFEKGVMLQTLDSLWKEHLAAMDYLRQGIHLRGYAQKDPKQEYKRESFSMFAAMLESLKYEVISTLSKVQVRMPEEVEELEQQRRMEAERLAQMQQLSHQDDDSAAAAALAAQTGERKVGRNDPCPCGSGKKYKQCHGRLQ
Sequence of Sialic acid-binding Ig-like lectin 9 (Homo sapiens) (Q9Y336 whole entry): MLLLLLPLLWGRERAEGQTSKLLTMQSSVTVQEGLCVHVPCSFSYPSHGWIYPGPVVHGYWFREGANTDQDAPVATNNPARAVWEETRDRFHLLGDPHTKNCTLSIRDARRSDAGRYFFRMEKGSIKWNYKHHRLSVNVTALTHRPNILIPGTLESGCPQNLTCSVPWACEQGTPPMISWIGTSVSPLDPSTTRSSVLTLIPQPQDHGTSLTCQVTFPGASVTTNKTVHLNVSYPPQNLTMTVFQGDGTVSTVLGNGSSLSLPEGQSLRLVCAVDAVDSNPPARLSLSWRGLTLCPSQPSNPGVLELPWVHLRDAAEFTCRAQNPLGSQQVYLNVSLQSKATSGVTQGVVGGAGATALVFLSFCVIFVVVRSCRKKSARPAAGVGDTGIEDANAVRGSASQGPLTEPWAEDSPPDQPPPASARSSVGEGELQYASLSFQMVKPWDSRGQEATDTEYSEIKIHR

In the case of `Cc1ccc(CC(=O)N2CCOC(c3nc(C)n[nH]3)C2)cn1` (stereo unspecified), the Percent Effect in assay [1] was -3.84%; in assay [2], 20.8%; in [3], -6.18%; in [4] it was 28.2%; with Trypanosoma cruzi, 3.79%; in [5], 5.74%. Further, the Percent Effect is 5.96% in assay [6]; -6.79% in the assay filed under Homo sapiens; 6.32% in assay [7]; 12.8% in [8]; -3.82% in [9].

As to `Cc1occc1C(=O)N1CCC2(CCCN(CC3CCC3)C2=O)C1` (stereo unspecified), the Percent Effect in [1] was 0.601%; in assay [2], 1.39%; in assay [3], -1.7%; in [4], 8.02%; in the assay on Trypanosoma cruzi, 2.62%; in assay [5], 11%. Further, the Percent Effect in assay [6] was 13.3%; in the assay listed under Homo sapiens, 13.6%; in assay [7], 6.32%; in assay [8], 10.3%; in assay [9] it was -2.8%.

`CSCC[C@H](N)C(=O)NCc1cc2n(n1)CCCN(C(=O)C1CCC1)C2`: the Percent Effect in assay [1] was -0.458%; in assay [2], 6.94%; in [3], -3.76%; in assay [4] it was 1.43%; in the assay on Trypanosoma cruzi it was 8.26%; in [5], -0.442%. In addition, the Percent Effect is 10.5% in assay [6]; -24.3% in the assay filed under Homo sapiens; 0% in assay [7]; 12.8% in assay [8]; -3.49% in assay [9].

Turning to `O=C(CN1CCCCC1Cn1cncn1)NCc1ccccn1` (stereo unspecified), the Percent Effect in assay [1] is -0.608%; in assay [2] it was 2.53%; in [3], -4.5%; in assay [4] it was -1.76%; with Trypanosoma cruzi, -5%; in [5], 5.32%. Further, the Percent Effect in assay [6] was -6.31%; in the assay listed under Homo sapiens it was 11%; in assay [7] it was 4.43%; in [8], 3.8%; in [9], -4.29%.

Take `O=S1(=O)c2ccccc2C2(CCN(Cc3ccccc3)C2)N1CC1CC1` (stereo unspecified): the Percent Effect was -1.03% in assay [1]; 0% in assay [2]; 12.2% in assay [3]; 4.58% in [4]; 1.18% with Trypanosoma cruzi; 2.1% in assay [5]. Besides, the Percent Effect in [6] was -0.264%; in the assay filed under Homo sapiens, 32.1%; in assay [7], 3.19%; in assay [8], 3.85%; in assay [9] it was 2.59%.

Consider `O=C(NC1CC1)N1CCc2ncnc(-c3ccncc3)c2CC1`, for which the Percent Effect in assay [1] is 5.45%; in [2], 10.7%; in [3], 17.6%; in assay [4] it was 1.38%; in the assay on Trypanosoma cruzi, -6.37%; in assay [5], -55.4%. In addition, the Percent Effect is 12% in assay [6]; 4.1% in the assay listed under Homo sapiens; 2.08% in assay [7]; 25% in assay [8]; -4.64% in assay [9].

Turning to `CCc1cnc(N2CC3(CCN(C(=O)c4ccoc4)C3)C2)nc1`, the Percent Effect is -7.71% in assay [1]; -10.4% in assay [2]; 3.45% in [3]; 3.13% in assay [4]; -2.46% in the assay on Trypanosoma cruzi; 5.52% in [5]. Moreover, the Percent Effect in assay [6] was 9.65%; in the assay filed under Homo sapiens, 8.56%; in [7], -2.15%; in assay [8] it was -1.24%; in assay [9], -0.64%.

For the compound `COc1cc(CNC(=O)Nc2cc(C(F)(F)F)c[nH]c2=O)ccn1`, the Percent Effect in assay [1] is -3.54%; in assay [2], 13.2%; in assay [3], 2.48%; in [4] it was 10.4%; in the assay on Trypanosoma cruzi, 1.13%; in assay [5], -3.06%. The Percent Effect in assay [6] is 12.7%; in the assay listed under Homo sapiens it was 7.49%; in assay [7], 0.49%; in [8], 12.2%; in assay [9], -11.3%.

As for `O=C(CN1CCc2c(ncn2C2CC2)C1)NC1CC1`, the Percent Effect in assay [1] is -2.66%; in assay [2], -3.8%; in [3], -0.272%; in assay [4], 5.53%; in the assay with Trypanosoma cruzi it was -2.56%; in assay [5] it was 3.66%. The Percent Effect in [6] is 9.09%; in the assay listed under Homo sapiens it was 5.09%; in assay [7] it was 2.08%; in assay [8], 5.06%; in assay [9] it was -4.23%.

As for `O=C(c1ccc(F)c(F)c1)N1CCCC1CN1CCCC1` (stereo unspecified), the Percent Effect in [1] was -1.25%; in [2] it was 7.89%; in assay [3], -2.36%; in [4], -14.5%; in the assay on Trypanosoma cruzi, -3.02%; in [5] it was -3.55%. In addition, the Percent Effect in [6] is 15.2%; in the assay filed under Homo sapiens it was -11.1%; in [7], 7.45%; in [8] it was 18.2%; in assay [9], -8.37%.

For `Cc1cc(NC(=O)NCc2ccccc2OC(F)F)n(C)n1`, the Percent Effect in assay [1] was 1.45%; in assay [2] it was 6.33%; in assay [3], 5.29%; in assay [4], -4.29%; with Trypanosoma cruzi it was -7.69%; in assay [5], 4.09%. The Percent Effect in assay [6] is 21.3%; in the assay listed under Homo sapiens, 4.53%; in assay [7], 3.12%; in assay [8], 2.53%; in assay [9], -5.23%.

The values are drawn from ChEMBL document CHEMBL3988442, “University of Dundee, Small-Polar-MMV Screening Library” (2021).
